In the library only some 19% were active in any assay of this set; here they are far more common.
TDP1 block: inhibitors of human tyrosyl-DNA phosphodiesterase TDP1; Potency, µM (series often up to 130 µM), inactives show at the top dose activity change, negative = inhibition, usual class: inhibitors; AID 485290; recombinant TDP1, AlphaScreen DNA substrate cleavage; actives 0.28% (n = 350,000); Q9NUW8; note: potency is the fitted concentration of half-maximal effect; % is set by controls: 0 for no effect and ±100 for the full control effect; nearly all actives have a fitted effect of over 40% in size
Target sequence (Q9NUW8 whole entry, looked up): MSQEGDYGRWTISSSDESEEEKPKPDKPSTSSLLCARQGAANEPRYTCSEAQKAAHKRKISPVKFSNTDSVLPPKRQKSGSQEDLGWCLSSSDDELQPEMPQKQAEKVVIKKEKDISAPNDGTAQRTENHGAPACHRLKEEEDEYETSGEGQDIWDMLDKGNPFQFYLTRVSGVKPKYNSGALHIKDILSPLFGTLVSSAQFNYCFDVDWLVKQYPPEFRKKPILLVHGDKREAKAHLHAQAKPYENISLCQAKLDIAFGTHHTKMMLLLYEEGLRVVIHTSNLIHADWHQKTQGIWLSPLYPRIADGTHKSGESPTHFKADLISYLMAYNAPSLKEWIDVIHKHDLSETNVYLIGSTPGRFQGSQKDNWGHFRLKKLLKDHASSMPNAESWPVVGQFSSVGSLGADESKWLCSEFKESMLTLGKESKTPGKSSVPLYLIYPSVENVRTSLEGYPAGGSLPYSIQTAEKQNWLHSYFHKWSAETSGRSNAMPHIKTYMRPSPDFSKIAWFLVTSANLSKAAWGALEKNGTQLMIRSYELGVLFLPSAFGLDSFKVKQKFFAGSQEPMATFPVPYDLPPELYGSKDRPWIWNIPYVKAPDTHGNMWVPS
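Compounds were preincubated with Tdp1 (1 nM final) for 15 min at room temperature before substrate (15 nM final) started a 5 min reaction; beads (10 ug/ml final) were then added for 10 min before AlphaScreen detection.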
TGFb SMAD3 inh: inhibitors of TGF-b signaling. HepG2 CAGA-GFP TGF-b/SMAD3 reporter, GFP fluorescence, 18 h; TGF-beta stimulated, 500 pg/mL final. Potency, µM (titrated, usually from 46.1 µM), inactives show at the highest dose activity, negative = inhibition, usual class: inhibitors. actives 1.2% (n = 410,000); note: potency is the fitted concentration of half-maximal effect; % is set by controls: 0 for no effect and ±100 for the full control effect; nearly all actives have a fitted effect of over 65% in size
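Inhibition was scored as loss of TGF-beta-induced (500 pg/mL final, 18 hours, 37 degrees C) GFP in HEPG2 cells carrying a CAGA-GFP reporter, in DMEM with 1% FBS. Well GFP was summed per cell; Activity was normalised to unstimulated and stimulated DMSO wells, then concentration-response fitting.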
IL-1B inflam inh: inflammasome signaling inhibition, IL-1 beta readout. actives 4.7% (n = 360,000). THP-1 LPS/ATP IL-1B secretion, AlphaLISA, 16 h; active compounds read low. AID 743279. activity change, % at 57.5 µM; in the data active = activity change below about -50%; inconclusive = mostly about -30% to -49%; note: % is set by controls: 0 for no effect and ±100 for the full control effect
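Secreted IL-1B measured by AlphaLISA bead assay after 16 h compound exposure of THP-1 cells; compounds (final up to 57.5 uM) added 1 h before LPS (250 ng/mL) and ATP (1.25 mM) stimulation; lower signal means less secretion.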
HepG2 viability: counter-screen for TGF-b inhibitors: cytotoxicity in HepG2 cells; AID 588856; HepG2 CAGA-GFP viability, ATP luminescence, 18 h; actives 0.76% (n = 410,000); Potency, µM (doses to about 46.1 µM), inactives show at the top dose activity change, negative = cytotoxicity, hits mostly cytotoxic; note: potency is the fitted concentration of half-maximal effect
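HepG2 CAGA-GFP cells (1000/well, DMEM with 1% FBS) received compound, then TGF-beta at 500 pg/mL final, and were incubated 18 hours at 37 degrees C. Viability was read by CellTiter-Glo luminescence. Media-only wells were set as complete cell-killing and DMSO as no toxicity.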
DT40 TDP1 CPT: DT40-hTDP1 cell growth loss with CPT | chicken DT40 Tdp1-/-;hTDP1 cells + 20 nM CPT, ATP luminescence, 48 h | AID 686979 | actives 12% (n = 420,000) | Potency, µM (series often up to 46.2 µM), without a hit: at the highest dose activity change, negative = growth inhibition, most hits filed as inhibitors; note: potency is the fitted concentration of half-maximal effect; % is set by controls: 0 for no effect and ±100 for the full control effect; nearly all actives have a fitted effect of over 55% in size
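Cell growth measured by CellTiter-Glo luminescence after a minimum 48 h, 37 C compound exposure with 20 nM CPT in Tdp1-knockout DT40 cells stably expressing hTDP1, seeded 400/well; qHTS titration format.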
TDP1 cell noCPT: qHTS for Inhibitors of human tyrosyl-DNA phosphodiesterase 1 (TDP1): qHTS in cells in absence of CPT. DT40 Tdp1-/- hTDP1 cells, no CPT, ATP luminescence, 48 h. Potency, µM (titrated, usually from 46.2 µM), for inactives: top-dose activity change, negative = growth inhibition, usual class: inhibitors. actives 15% (n = 420,000); note: potency is the fitted concentration of half-maximal effect; % is set by controls: 0 for no effect and ±100 for the full control effect; nearly all actives have a fitted effect of over 55% in size
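Compound effects on proliferation are scored in DT40 Tdp1-/-;hTDP1 cells in the absence of CPT. ATP levels (CellTiter-Glo luminescence) are recorded after a ≥48 hr, 37 °C incubation.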
* hit, by the source's call; u = inconclusive; x = no result shown; [ ] = dose if it differs, or a comment. Unless noted, calls come from the whole dose curve; as a rule, active = well fitted curve in the direction sought with a large enough effect; inconclusive = small, poorly fitted or top-dose-only effect, or another doubt; inactive = no such curve, though single readings can be large; an effect the other way counts as inactive or inconclusive.

SMILES | TDP1 block | TGFb SMAD3 inh | IL-1B inflam inh | HepG2 viability | DT40 TDP1 CPT | TDP1 cell noCPT
O=C(NC(=S)Nc1ccc(CN2CCOCC2)cc1)c1ccc([N+](=O)[O-])cc1Cl | 0% | 1% | 1 | 2% | 1% | 26µM*
CCOc1ccc(CCNC(=O)CN2C(=O)c3cccnc3Oc3ccc(C)cc32)cc1OCC | 0% | 2% | 12 | 0% | 21µM* | u
CCN(CC)S(=O)(=O)c1ccc(-c2nnc3sc4cccc(C)c4n23)cc1 | 6% | -1% | 11 | -27% | 23µM* | u
CCOC(=O)c1sc(NC(=O)C(C)Oc2ccc(OC)cc2)c(C(=O)OCC)c1C (centres undefined) | 0%[12.3 µM] | -1% | x | 5% | u | u
CCCNC(=O)c1cc(S(=O)(=O)N2CCc3ccccc32)ccc1F | 2% | -22% | -8 | -19% | 5.2µM* | 15µM*
C(=C\c1ccccc1)/CN1CCN(C(c2cc3ccccc3o2)c2nnnn2-c2ccc3c(c2)OCCO3)CC1 (centres undefined) | x | -13% | -13 | -7% | 13µM* | 15µM*
O=C(CSC1=NCCS1)NCc1ccco1 | 9% | 9% | 27 | 0% | 13µM* | 12µM*
COc1ccc(CCN(C(=O)C(F)(F)F)C(C(=O)NC2CCCCC2)c2ccc(C)s2)cc1 (centres undefined) | -2% | -4% | -2 | 3% | 3.3µM* | 2.8µM*
C=CC[C@H](CC(=O)N(CCO)Cc1ccccc1)C(=O)N[C@H](COC(=O)[C@@H](CC=C)Cc1ccc(F)cc1)C(C)(C)C | -3% | u | -61* | 0% | u | u
CCC1CSC(Nc2ccc(C(=O)/C=C/c3ccc(OC)c(OC)c3)cc2)=N1 (centres undefined) | 3% | u | -93* | -13% | u | 13µM*
O=C(CSc1nnc(C2CC2)n1CC1CCCO1)Nc1ccccc1Cl (centres undefined) | -9% | -9% | -3 | 0% | 2% | 3%
COc1ccc(C2C(=O)N(C3CCCCCC3)CC(=O)N2CCC2=CCCCC2)cc1 (centres undefined) | 8% | -19% | x | -20% | 23µM* | 15µM*
CCOc1ccc(NC(=O)CN(C)C(=O)C2CCCO2)cc1OCC (centres undefined) | -6% | -41% | 6 | 1% | 4% | 5%
CCOc1ccc(C(=O)NCCc2sc(-c3ccc(OC)c(OC)c3)nc2C)cc1 | 2% | 0% | x | -1% | x | x
CC(C)CNc1nc(Oc2ccc(OCC(N)=O)nn2)nc(N2CCOCC2)n1 | -5% | 0% | x | 2% | -24% | -5%
O=C(NCCCO)/C(=C/c1ccc(-c2cccc([N+](=O)[O-])c2)o1)NC(=O)c1ccccc1 | 6% | -1% | -17 | -20% | 0% | -25%
CN(C)C(CNC(=O)c1cc(S(=O)(=O)N(C)c2ccc(F)cc2)ccc1Cl)c1ccco1 (centres undefined) | x | -24% | 6 | -5% | 9.2µM* | 7.3µM*
COCC(=O)N1CCC2(CCCN(Cc3ccccc3)C2)CC1 | x | x | x | x | 1% | 0%
CC1(c2nnc(-c3ccccc3)o2)CC(c2ccc([N+](=O)[O-])cc2)=NO1 (centres undefined) | x | 21% | 10 | 2% | u | 18µM*
CC1=CC2=NC(=O)/C(=C\c3cccn3CCOc3cccc(C)c3)C(=N)N2O1 | 4% | 10% | -56* | 0% | 8% | u
COc1ccc(NC(=O)c2cccc(Cn3cc(Br)c([N+](=O)[O-])n3)c2)c(C)c1 | 7% | u | 22 | -22% | u | 18µM*
CCn1c(=N)n(CC(=O)c2ccc(OC)cc2)c2ccccc21 | 6% | 18% | u | -22% | u | u
Cc1oc(-c2ccccc2Cl)nc1CSCC(=O)N1CCCC1 | 3% | 4% | -21 | -47% | u | 13µM*
CC1(C(=O)Nc2ccc(S(=O)(=O)Nc3ncccn3)cc2)CCCC1 | 3% | 9% | 15 | 0% | 9% | -17%
COc1ccc(S(=O)(=O)NCc2cccnc2)cc1NC(=O)c1ccccc1 | 6% | 2% | 12 | 0% | -6% | -18%
SMILES | TDP1 block | TGFb SMAD3 inh | IL-1B inflam inh | HepG2 viability | DT40 TDP1 CPT | TDP1 cell noCPT
Cc1ccc(CN(Cc2cc3cc4c(cc3[nH]c2=O)OCCO4)Cc2nnnn2Cc2ccco2)cc1 | x | -16% | u | -31% | u | u
Nc1cn(C2OC(CO)C(O)C2O)c(=O)[nH]c1=O (centres undefined) | 56µM* | 1% | 30 | -1% | -4% | 0%
CCOC(=O)c1c(NC(=O)COc2cccc(C)c2C)sc(C(C)=O)c1C | 1%[12.3 µM] | -15% | x | -3% | 4% | -6%
COc1cc(N=Nc2cccc(S(N)(=O)=O)c2)c2ccccc2c1N | 9% | 0% | u | -29% | u | 18µM*
OC(c1cccc(Cl)c1)c1ncc(-c2cccc3ccccc23)[nH]1 (centres undefined) | x | u | -21 | -43% | 21µM* | 16µM*
Cc1ccc(Nc2nc(-c3sc(C)nc3C)cs2)cc1 | 10% | u | 71 | -42% | 0.92µM* | 0.58µM*
CCCCCC(=O)Nc1cccc(-c2nc3ncccc3o2)c1 | 3% | -27% | -99* | -18% | 2% | -18%
COc1ccc(S(=O)(=O)N(C)C[C@H]2Oc3ccc(NC(=O)Cc4cn(C)c5ccccc45)cc3C(=O)N([C@@H](C)CO)C[C@@H]2C)cc1 | 3% | u | -2 | -17% | u | 15µM*
O=C(NCc1ccc(Cl)c(Cl)c1)c1cc(C2CCCCN2C(=O)c2ccccn2)on1 (centres undefined) | x | -14% | 0 | -14% | 10µM* | 18µM*
CC(C)C[C@H]1CN([C@@H](CC(C)C)CN2CCC[C@@H]2CN2C(=O)C(=O)NC[C@@H]2Cc2ccccc2)C(=O)C(=O)N1CC1CCCCC1 | x | 18µM* | u | -38% | u | u
COc1cc(-c2nc(C)cnc2C)cc2c1OCCN(C(=O)Cc1cc(OC)c(OC)c(OC)c1)C2 | x | x | x | x | 9%[9.04 µM] | -5%
O=c1nc(-c2ccccc2)c2cc(Br)ccc2[nH]1 | x | 2% | -24 | -12% | 0.33µM* | 0.23µM*
CC[C@](C)(CN(C)C)OC(=O)c1ccccc1 | 13%[21 µM] | x | x | x | x | x
Cc1cccc(N2C(=O)C(Oc3ccc(Cl)cc3Cl)C2C(=O)O)c1C (centres undefined) | 8% | 2% | 15 | 7% | u | u
COc1ccc(-c2oc3ccccc3c(=O)c2O)cc1 | 12%[56.1 µM] | x | x | x | -3% | 0%
COC(=O)[C@@]1(Cc2ccccc2)[C@H]2c3cc(C(=O)N(C)C)n(Cc4cc(C)n(C)n4)c3C[C@H]2CN1C(=O)c1ccccc1 | 12% | x | x | x | x | x

Screening results deposited in PubChem by National Center for Advancing Translational Sciences (NCATS).
